Key:
Test in all cases: PBM binding z-score (relative to random genomic background probes); higher = stronger binding; sequences stand for … in GC…GCGATTGACAGCGTAGAATGAAGG
[1] = test system: FXR:RXRa (NR concentration 270 nM, RXRa partner concentration 90 nM)
In short: (§1)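 Binding z-scores take random background probes as their reference. They come from custom Agilent 4×180K protein-binding microarrays incubated 1 h with ligand-free nuclear receptor dimers, with antibodies against each partner (one per run) detecting binding. Scanned fluorescence was regression-normalized.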

[2] = test system: LXRa:RXRa (NR concentration 270 nM, RXRa partner concentration 90 nM)
In short: as §1

[3] = test system: LXRa homodimer (NR concentration 270 nM)
In short: as §1

[4] = test system: LXRb:RXRa (NR concentration 270 nM, RXRa partner concentration 90 nM)
In short: as §1

[5] = test system: LXRb homodimer (NR concentration 270 nM)
In short: as §1

[6] = test system: PPARa:RXRa (NR concentration 270 nM, RXRa partner concentration 90 nM)
In short: as §1

[7] = test system: PPARg:RXRa (NR concentration 180 nM, RXRa partner concentration 90 nM)
In short: as §1

[8] = test system: PPARg:RXRa 270nM:90nM, anti-RXR (NR concentration 270 nM, RXRa partner concentration 90 nM)
In short: as §1

[9] = test system: PPARg:RXRa 30nM:10nM, anti-RXR (NR concentration 30 nM, RXRa partner concentration 10 nM)
In short: as §1

[10] = test system: PPARg:RXRa 90nM:30nM, anti-RXR (NR concentration 90 nM, RXRa partner concentration 30 nM)
In short: as §1

| Sequence | PBM binding z-score [1] | PBM binding z-score [2] | PBM binding z-score [3] | PBM binding z-score [4] | PBM binding z-score [5] | PBM binding z-score [6] | PBM binding z-score [7] | PBM binding z-score [8] | PBM binding z-score [9] | PBM binding z-score [10] |
| --- | --- | --- | --- | --- | --- | --- | --- | --- | --- | --- |
| CGTCAAAGTTCAAAGTAACGTAACAGAAAGCAGC | 6.87 | 6.57 | 4.32 | 4.01 | 2.75 | 4.91 | 4.43 | 5.36 | 2.18 | 4.17 |
| ATATATAGGTTATCGGGTCATTCAGTTTGCGCAT | 3.94 | 3.78 | 2.66 | 3.46 | 2.07 | 5.17 | 7.65 | 6.52 | 4.09 | 6.01 |
| TTACCAAGGTAAAGGTCGTTGATCCCTCTGTAGA | 3.54 | 3.56 | 0.635 | 2.91 | -0.332 | 4.13 | 6.84 | 7.33 | 5.9 | 7.74 |
| CGAACTCGGTCAGAACAGGACAGTGAAGGATGAT | 0.127 | 0.0151 | 0.0405 | -0.32 | -0.669 | 0.415 | 0.904 | 0.142 | 0.197 | 0.033 |
| CCTTACGGGTCAAGGTTATAGCACGGGTGGTACG | 5.23 | 3.73 | 0.318 | 2.98 | 0.019 | 5.02 | 4.65 | 4.69 | 2.06 | 3.64 |
| TGAATGAGGTTAAAGATCAGGTAACGTGGCGTCG | 3.32 | 2.73 | -0.204 | 1.82 | 0.134 | 4.75 | 5.6 | 5.96 | 4.89 | 6.01 |
| CCTAGCAGGCCAATGTGGGTCACTCAAGGCTTGA | 0.735 | 1.67 | -0.413 | 0.94 | -1.16 | 3.33 | 1.94 | 2.65 | 0.359 | 1.74 |
| CTACCAAGGTGAACAAGTTCGTTGATTACTATTC | 0.442 | 0.532 | 0.164 | 0.939 | -0.333 | 1.49 | 0.367 | 0.665 | -0.0232 | 0.145 |
| TCTAGCAGGCCAGAGAGTCACTCAAGAGGTACGG | -0.122 | 0.066 | -0.75 | -0.374 | -1.55 | 0.177 | 0.656 | 1.18 | 1.72 | 1.4 |
| AGAACGTGGGCAATGAGTTGATAGCACGGGTGGC | -0.669 | -0.786 | -0.475 | -1.07 | -0.973 | -0.601 | 0.723 | -0.543 | -0.342 | -0.679 |
| ACTAGTTGGTCAGCTGAGGTCATACACAATTCGG | 3.84 | 3.45 | 3.44 | 3.54 | 1.09 | 3.52 | 1.43 | 1.72 | 0.448 | 1.14 |
| ACTGGTTGGTCAGCTGAGGTCACACACAATTCGG | 3.86 | 3.31 | 2.58 | 3.6 | 0.876 | 3.6 | 1.53 | 2.1 | 0.448 | 1.43 |
| GCTTATAGGTAATACAAGGTGAAAGTCCGATTGT | 0.773 | 2.61 | 0.251 | 0.934 | -0.275 | 1.5 | 0.93 | 1.22 | 0.379 | 0.916 |
| TCACCAAGGTGAAAGGTCGTTGATGCACGCCTTG | 3.32 | 3.01 | -0.0102 | 2.68 | -0.932 | 5.28 | 7.74 | 7.39 | 6.81 | 7.43 |
| ATCTCTAGGTAAAGTTCAGTGTAAGATCGATAGA | 1.55 | 2.13 | 2.27 | 1.55 | 1.1 | 2.47 | 3.17 | 4.49 | 2.44 | 4.28 |
| CCTTATGGGTCACTCCAGGTTATAGCATCGGAGT | 3.67 | 7.24 | 1.43 | 4.49 | -0.105 | 3.92 | 4.6 | 4.39 | 1.84 | 3.6 |
| CAAACTACGTCAAAGGTCAAAGTCGAGCCAACCA | 5.96 | 6.21 | 4.83 | 5.68 | 2.75 | 6.18 | 8.64 | 7.97 | 6.79 | 8.59 |
| GCTTGTAGAGCAAGGTTAAGAAAGACTAAGCTAA | -0.0313 | 0.442 | -0.567 | 0.174 | -1.28 | 1.5 | 1.41 | 2.77 | 0.817 | 2.03 |
| TCGAGTAGGTGAGTCGGGGCATTCAGCCAACATA | -0.0608 | -0.132 | -0.66 | 0.164 | -0.758 | 0.821 | 0.173 | 0.652 | 0.673 | 0.803 |
| CGACCAAGGTCAGCAGGTCAGTGAAAGCGACGTG | 5.71 | 3.43 | -0.15 | 2.77 | -0.923 | 4.85 | 4.53 | 4.43 | 1.12 | 3.02 |
| TCTGGTAGATCAAAGGTTAAGAAAGCCGAAGCCT | 1.8 | 2.1 | 0.139 | 2.08 | -0.305 | 3.73 | 6.37 | 6.52 | 5.92 | 6.95 |
| CTACGAAGGTGAACAAGGTCGTTGATTACTATTC | 1.63 | 1.54 | 0.18 | 1.91 | -0.34 | 2.66 | 0.958 | 1.03 | -0.0387 | 0.552 |
| CGAACTAGGTCATCCAGGACACTGAATACATTGA | 4.41 | 3.1 | 0.974 | 2.29 | 0.265 | 4.94 | 7.9 | 6.43 | 3.85 | 5.81 |
